Source: PubChem BioAssay (NCATS)
Records with an inconclusive call do not appear. A call without a number means that no potency is given here. The source made the active and inactive calls. Calls follow the shape of the dose curve; as a rule, active = well fitted cell-killing curve with a large enough effect; inconclusive = small, poorly fitted or top-dose-only effect, or effect the other way; inactive = no such curve, though single readings can be large or run the other way.

assay: qHTS assay to identify small molecule inhibitors of chordoma cells - UCH-1 (AID 1259355); details: UCH-1 chordoma viability, CellTiter-Glo, 48 h, combination, with auranofin plus four topoisomerase inhibitors; series mostly up to 46.1 µM; also: nearly all actives have a fitted effect of over 55% in size
Source text: NIH Chemical Genomics Center [NCGC]
Chordoma is a rare and slow growing tumor that can occur anywhere along the spine, from the base of the skull to the tailbone. Current treatment options for chordoma is surgery and radiation therapy for those who are not candidates for surgery. But chordomas tend to return in the same location or surrounding areas of the original tumor after surgery and/or radiation. Chemotherapy can slow down the progression of the tumor. As chordoma is slow growing, the general cytotoxic agents that kill fast growing cells are ineffective, and some patients have been reported to respond to molecularly targeted drugs.
NCATS Pharmaceutical Collection (NPC) containing approximately 3000 clinically approved and investigational drugs were used to screen at 15 concentrations in a chordoma cell lines, UCH-1, to identify small molecule compounds that can inhibit chordoma cell growth.
NCGC Assay Protocol Summary:
Human chordoma cell line UCH-1 was dispensed at 800 per well in 4uL of culture medium into white solid bottom 1536-well plates (Corning Life Sciences, Corning, NY) using a Multidrop Combi (Thermo Scientific, Waltham, MA) dispenser. The assay plates were incubated at 37 C and 5% CO2 for an overnight, and then 23nL of compounds dissolved in DMSO and positive control were transferred using a Pintool station (Wako, San Diego, CA). Compound treatment was followed by the addition of 1uL of the combination compounds (1uM Auranofin, 500nM each of Camptothecin, Doxorubicin, Rubitecan, and Topotecan) and assay medium to each well of the assay plates using Flying Reagent Dispenser (FRD, Aurora Discovery, San Diego, CA). The assay plates were incubated at 37 C and 5% CO2 for 48hr. Then 5uL of CellTiter-Glo reagent (Promega Corporation, Madison, WI) was added to each well of the assay plates using FRD. After 30min incubation at room temperature, the luminescence signal was quantified using a ViewLux plate reader (PerkinElmer, Shelton, CT).

Compound | Potency
CCC(C(=O)OCCN(CC)CC)c1ccccc1 (stereo not given) | inactive
COC1=CC(=O)C[C@@H](C)[C@]12Oc1c(Cl)c(OC)cc(OC)c1C2=O | inactive
O=C(CCN1CCC(c2ccccc2)C1)c1ccc2c(c1)OCCO2 (stereo not given) | inactive
C[C@]12CC[C@@H]3c4ccc(O)cc4CC[C@H]3[C@@H]1CC[C@@H]2O | inactive
N[C@@H](CCC(=O)N[C@@H](CS)C(=O)NCC(=O)O)C(=O)O | inactive
CCCCOc1ccc(C(=O)CCN2CCCCC2)cc1 | inactive
C[C@]12CCC(=O)C=C1[C@@H]1C[C@@H]1[C@H]1[C@@H]3[C@@H]4C[C@@H]4[C@@]4(CCC(=O)O4)[C@@]3(C)CC[C@@H]12 | inactive
O=C(CCCN1CCC(O)(c2ccc(Br)cc2)CC1)c1ccc(F)cc1 | inactive
CCN(CC)CCOc1ccc(C(O)(Cc2ccc(Cl)cc2)c2ccc(C)cc2)cc1 (stereo not given) | inactive
C[C@@H](CN(C)C)CN1c2ccccc2Sc2ccccc21 | inactive
Cc1c(C)n(CCN(C)C)c2ccc(C(=O)OCCN(C)C)cc12 | inactive
CCCCOc1ccc(OCCCN2CCOCC2)cc1 | inactive
C=C1C(=C/C=C2\CCC[C@]3(C)[C@@H]([C@H](C)/C=C/[C@@H](O)C4CC4)CC[C@@H]23)C[C@@H](O)C[C@@H]1O | inactive
CC(C)NC[C@@H](O)COc1cccc2ccccc12 | inactive
CC(C)(Oc1ccc(Cl)cc1)C(=O)O | inactive
C[C@]12CC[C@@H]3c4ccc(O)cc4CC[C@H]3[C@@H]1C[C@@H](O)[C@@H]2O | inactive
CC(C)C[C@H]1C(=O)N2CCC[C@H]2[C@]2(O)O[C@](NC(=O)[C@@H]3C=C4c5cccc6[nH]c(Br)c(c56)C[C@H]4N(C)C3)(C(C)C)C(=O)N12 | inactive
CC(Cc1ccccc1)(NC(=O)CN)c1ccccc1 (stereo not given) | inactive
CNCCC(Oc1ccccc1C)c1ccccc1 (stereo not given) | inactive
NCCC(O)(P(=O)(O)O)P(=O)(O)O | inactive

Compound | Potency
CCOC(=O)n1ccn(C)c1=S | inactive
CCN(CC)CCOC(=O)C(c1ccccc1)C1CCCCC1 (stereo not given) | inactive
CC(C)N=C(N)/N=C(\N)Nc1ccc(Cl)cc1 | inactive
CN(C)CC/C=C1/c2ccccc2COc2ccc(CC(=O)O)cc21 | inactive
N[C@H](CO)C(=O)O | inactive
CC(=O)Oc1ccc2c(c1)CC[C@@H]1[C@@H]2CC[C@]2(C)[C@@H](O)CC[C@@H]12 | inactive
Nc1ccc(C(=O)O)cc1 | inactive
CCCCCCCCCCCCCCCCOP(=O)([O-])OCC[N+](C)(C)C | inactive
O=c1[nH]c(=O)n([C@H]2C[C@H](O)[C@@H](CO)O2)cc1C(F)(F)F | inactive
CCOC(=O)/C=C(C)/C=C/C=C(C)/C=C/c1c(C)cc(OC)c(C)c1C | inactive
Cc1c(C)n(Cc2ccccc2)c2ccc(C(=O)OCCN(C)C)cc12 | inactive
Cc1cccc(C)c1NC(=O)CN1CCN(CCCC(c2ccc(F)cc2)c2ccc(F)cc2)CC1 | inactive
OC[C@@H](O)[C@@H](O[C@@H]1O[C@H](CO)[C@H](O)[C@H](O)[C@H]1O)[C@H](O)[C@@H](O)CO | inactive
CCCCCCc1ccc(O)cc1O | inactive
CC/C(=C(/CC)c1ccc(O)cc1)c1ccc(O)cc1 | inactive
C[C@@H]1C(=O)NC2=Nc3cccc(Cl)c3CN21 | inactive
CCCCCCCCCCOCC(O)CN (stereo not given) | inactive
CCCC(=O)Nc1ccc(OCC(O)CNC(C)C)c(C(C)=O)c1 (stereo not given) | inactive
Clc1ccc2c(c1)CCc1cccnc1C2=C1CCNCC1 | inactive
Nc1ccc(/C=C/c2ccc(N)cc2S(=O)(=O)O)c(S(=O)(=O)O)c1 | inactive
